# Assay results reported in the supplement of paper PMC9694430.
# Structures can show the parent of a compound that is named as a salt.
# Columns and labels:
# Experiment in all cases: thermal shift delta Tm vs DMSO control; higher = stronger stabilization (binding)
# Conditions in all cases: 12.5 µM; protein concentration 2 µM
# LOC_OS01G57100-cb003 = tested on: LOC_OS01G57100-cb003
# Summary of the method: (§1)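 Purified, E. coli-expressed rice kinase domain constructs were tested by differential scanning fluorimetry in 96-well plates: 19.5 μl of 2 μM kinase in 100 mM potassium phosphate pH 7.5, 150 mM NaCl, 10% glycerol, 5 × SYPRO Orange, plus compound in DMSO. Fluorescence was read from 25°C to 95°C at 0.05°C/s. Melting temperatures came from Boltzmann fits, and the shift is the triplicate mean relative to protein with DMSO alone.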
# LOC_OS01G60330-cb001 = tested on: LOC_OS01G60330-cb001
# Summary of the method: as §1
# LOC_OS01G60700-cb002 = tested on: LOC_OS01G60700-cb002
# Summary of the method: as §1
# LOC_OS01G63280-cb003 = tested on: LOC_OS01G63280-cb003
# Summary of the method: as §1
# LOC_OS01G67340-cb003 = tested on: LOC_OS01G67340-cb003
# Summary of the method: as §1
# LOC_OS01G70970-cb002 = tested on: LOC_OS01G70970-cb002
# Summary of the method: as §1
# LOC_OS02G07810-cb001 = tested on: LOC_OS02G07810-cb001
# Summary of the method: as §1
# LOC_OS02G08530-cb003 = tested on: LOC_OS02G08530-cb003
# Summary of the method: as §1
# LOC_OS02G14120-cb001 = tested on: LOC_OS02G14120-cb001
# Summary of the method: as §1
# LOC_OS02G17970-cb001 = tested on: LOC_OS02G17970-cb001
# Summary of the method: as §1
SMILES,thermal shift delta Tm (LOC_OS01G57100-cb003) [°C],thermal shift delta Tm (LOC_OS01G60330-cb001) [°C],thermal shift delta Tm (LOC_OS01G60700-cb002) [°C],thermal shift delta Tm (LOC_OS01G63280-cb003) [°C],thermal shift delta Tm (LOC_OS01G67340-cb003) [°C],thermal shift delta Tm (LOC_OS01G70970-cb002) [°C],thermal shift delta Tm (LOC_OS02G07810-cb001) [°C],thermal shift delta Tm (LOC_OS02G08530-cb003) [°C],thermal shift delta Tm (LOC_OS02G14120-cb001) [°C],thermal shift delta Tm (LOC_OS02G17970-cb001) [°C]
N#C/C(=C\c1ccc(O)c(O)c1)C(=O)NCc1ccccc1 [AG-490 (Tyrphostin B42)],0.3,0.46,1.9,0.34,0.38,0.32,1.89,0.84,-0.01,1.7
COc1ccc([C@@H]2OC[C@H]3[C@@H]2CO[C@@H]3c2ccc(O[C@@H]3O[C@H](CO)[C@@H](O)[C@H](O)[C@H]3O)c(OC)c2)cc1OC [Forsythin],0.47,-0.03,-0.08,-0.19,0.01,0.21,-0.9,0.57,0.19,-0.6
C[C@H](NC(=O)c1c(N)nn2cccnc12)c1cc2cccc(C#Cc3cnn(C)c3)c2c(=O)n1-c1ccccc1,1.25,0.23,-0.49,0,0.21,0.36,-0.71,0.78,0.56,0.54
Cc1ccc(Nc2cc(N[C@@H]3CCCC[C@@H]3N)nnc2C(N)=O)nc1C,2.34,1.23,1.25,0.77,0.39,2.01,0.12,2.54,5.04,1.48
COc1cc2nccc(Oc3ccc(NC(=O)c4cn(C(C)C)c(=O)n(-c5ccc(F)cc5)c4=O)cc3F)c2cc1OC,0.85,0.41,0.47,-0.09,0.68,0.8,-0.36,0.66,8.24,1.66
O=C(NOC[C@H](O)CO)c1ccc(F)c(F)c1Nc1ccc(I)cc1F,0.81,1.22,1.23,0.57,0.04,0.46,1.39,1.15,1.04,0.52
O=C1NC(=O)C(=Cc2ccc(-c3ccc(F)cc3)o2)S1 (stereo in doubt),3.43,0.21,0.92,0.52,1.18,0.36,1.67,1.15,0.34,1.28
Cc1cc(Nc2nc(N[C@@H](C)c3ncc(F)cn3)ncc2Cl)[nH]n1,1.57,4.82,0.28,1.3,-0.24,2.3,0.96,2.02,8.03,0.48
C[C@H]1[C@H](C)CC[C@]2(C(=O)O)CC[C@]3(C)C(=CC[C@@H]4[C@@]5(C)C[C@@H](O)[C@H](O)[C@@](C)(CO)[C@@H]5CC[C@]43C)[C@H]12 [Asiatic Acid],2.35,0.45,0.54,-0.01,0.72,0.06,0.83,0.74,0.58,0.33
COc1ccc2[nH]cc(/C=C3\C(=O)Nc4ccc(NC(=O)CCN5CCCCC5)cc43)c2c1,0.21,1.51,1.62,1.06,1.09,0.85,0.83,1.82,1.59,1.88
N#Cc1c(O)c2c(-c3ccc(-c4ccccc4O)cc3)csc2[nH]c1=O,3.04,1.32,1.46,0.82,0.95,0.52,1.91,1.2,0.5,1.96
COc1ccc(CNC(=O)Nc2ncc([N+](=O)[O-])s2)cc1,1.87,0.81,1.38,0.15,0.55,0.54,1.25,1.46,-0.24,1.43
C=CC(=O)Nc1cccc(Oc2nc(Nc3ccc(N4CCN(C)CC4)cc3)ncc2Cl)c1,-0.75,1.82,0.8,0.27,-0.1,3.9,0.94,2.58,8.31,0
CN1CC[C@H](c2c(O)cc(O)c3c(=O)cc(-c4ccccc4Cl)oc23)[C@H](O)C1 [Flavopiridol HCl],1.91,1.31,0.43,1.03,0.26,1.67,1.12,2.13,2.4,0.78
COc1cc2nccc(Oc3ccc(NC(=O)NC4CC4)c(Cl)c3)c2cc1C(N)=O [Lenvatinib (E7080)],-0.21,1.52,1.38,0.36,-0.21,0.67,0.65,1.11,0.02,0.27
N#Cc1ccc2[nH]c(O)c(-c3ccc(CN4CCOCC4)cn3)c2c1,-0.18,0.88,1.33,0.3,-0.02,0.56,0.82,1.04,-0.04,0.51
CNC(=O)c1ccc(C)c(-n2c(C)cc(OCc3ccc(F)cc3F)c(Br)c2=O)c1,2.4,0.78,1.45,0.3,-0.29,0.12,1.25,0.96,0.27,0.83
Cn1cc(-c2cnn3c(N)c(Br)c([C@@H]4CCCNC4)nc23)cn1,-0.78,1.36,0.1,0.91,0.29,0.3,2.88,0.14,3.6,-0.03
COc1nccnc1NS(=O)(=O)c1ccc(NC(=O)/C=C/c2ccc([N+](=O)[O-])s2)cc1 [Necrosulfonamide],-1.39,1.46,1.17,0.16,0.36,-0.61,1.4,0.83,-0.66,2.48

SMILES,thermal shift delta Tm (LOC_OS01G57100-cb003) [°C],thermal shift delta Tm (LOC_OS01G60330-cb001) [°C],thermal shift delta Tm (LOC_OS01G60700-cb002) [°C],thermal shift delta Tm (LOC_OS01G63280-cb003) [°C],thermal shift delta Tm (LOC_OS01G67340-cb003) [°C],thermal shift delta Tm (LOC_OS01G70970-cb002) [°C],thermal shift delta Tm (LOC_OS02G07810-cb001) [°C],thermal shift delta Tm (LOC_OS02G08530-cb003) [°C],thermal shift delta Tm (LOC_OS02G14120-cb001) [°C],thermal shift delta Tm (LOC_OS02G17970-cb001) [°C]
COc1cc2ncc(-c3ccccc3)nc2cc1OC [Tyrphostin AG 1296],0.4,3.29,1.32,1.35,1.24,0.75,-0.01,1.3,2.29,0.27
CCOc1cn(-c2ccc(F)cc2C)nc1C(=O)Nc1ccc(Oc2ccnc3cc(OC)c(OC)cc23)c(F)c1,0.32,1.07,0.34,0.6,0.43,0.98,0.56,1.15,2.96,0.55
Cc1c(NC(=O)c2ccc(C(C)(C)C)cc2)cccc1-c1cn(C)c(=O)c(Nc2ccc(C(=O)N3CCOCC3)cc2)n1,1.59,0.51,1.36,0.36,-0.03,0.22,0.9,0.31,0,0.66
C[C@@H]1COCCN1c1cc(=O)n2c(n1)N(Cc1cncc(Cl)c1)[C@H](C(F)(F)F)CC2,1.19,1.13,1.05,0.61,0.35,0.33,0.77,0.7,0.82,1.7
CNC(=O)CN1CCC(Oc2cc3c(Nc4cccc(Cl)c4F)ncnc3cc2OC)CC1 [Sapitinib (AZD8931)],0.77,0.15,0.56,0.07,-0.27,-0.1,0.32,0.51,2.09,-0.13
O=C1NC(=O)/C(=C/c2ccc(-c3ccc(F)cc3O)o2)S1,4.13,9.64,1.12,23.4,5.05,4.18,2.79,1.57,2.56,1.7
CS(=O)(=O)N1CCN(Cc2cc3nc(-c4cccc5[nH]ncc45)nc(N4CCOCC4)c3s2)CC1 [Pictilisib (GDC-0941)],0.25,2.44,0.85,-0.25,-0.42,0.62,0.7,1.22,0.32,0.17
Nc1nc(N)c(N=O)c(OCC2CCCCC2)n1,1.14,2.6,1.46,0.91,0.46,1.27,0.51,0.99,2.99,0.61
COc1cc2c3cc1Oc1c(OC)c(OC)cc4c1[C@@H](Cc1ccc(O)c(c1)Oc1ccc(cc1)C[C@@H]3N(C)CC2)N(C)CC4 [Berbamine (dihydrochloride)],1.3,-0.73,1.22,-0.06,0.28,0.03,-0.23,1.1,0.03,-0.21
CNc1nc(-c2ccc3c(N)n[nH]c3c2)cc(N2C[C@@H](C(=O)NC3CCCCC3)CC[C@H]2C)n1,2.04,0.28,2.12,0.81,-0.04,0.71,1.63,1.27,0.75,1.01
CCCCCCCCc1ccc(CCC(N)(CO)CO)cc1 [Fingolimod (FTY720) HCl],0.23,0.41,0.6,-1.03,-0.42,-0.82,-1.73,-0.4,-0.78,-0.74
Nc1ccc(C(=O)Nc2cccc(-c3nc(N4CCOCC4)c4oc5ncccc5c4n3)c2)cn1,1.26,1.1,1.16,-0.04,-0.15,0.23,0.77,1.1,0.34,0.35
CCN(CC)CCCCNc1ncc2cc(-c3cc(OC)cc(OC)c3)c(NC(=O)NC(C)(C)C)nc2n1,0.87,0.35,0.92,0.87,0.05,0.05,0.72,0.6,-0.08,0.18
COc1cc(CCc2cc(NC(=O)c3ccc(N4CC(C)NC(C)C4)cc3)n[nH]2)cc(OC)c1 (stereo not given),0.84,0.69,0.93,0.35,0.25,0.66,0.89,1.49,2.12,-0.05
C=CC(=O)Nc1cc(Nc2nccc(-c3cn(C)c4ccccc34)n2)c(OC)cc1N(C)CCN(C)C [Osimertinib (AZD9291)],-0.15,1.07,1.16,0.43,0.42,0.32,0.03,3.79,3.74,-0.32
C=CC(=O)N1CCN(CCCn2c(=O)c(-c3c(Cl)c(OC)cc(OC)c3Cl)cc3cnc(NC)nc32)CC1,1.48,-0.24,0.2,-0.06,0.02,0.17,-0.82,0.53,0.67,-0.31
O=C1c2c(O)cc(O)cc2OC(c2ccc(O)c(O)c2)C1O (stereo not given) [Taxifolin (Dihydroquercetin)],1.27,0.28,0.38,0.25,0.07,0.29,0.09,0.73,0.32,0.67
Cc1ccc(F)c(NC(=O)Nc2ccc(-c3cccc4[nH]nc(N)c34)cc2)c1 [Linifanib (ABT-869)],-0.27,4,2.06,4.52,2.81,1.72,1.34,3.05,4.49,0.94
O=C(O)c1ccc(-c2c[nH]c3ncc(-c4ccccc4)cc23)cc1C1CCCC1,1.09,-0.77,-3.79,2.57,4.86,6.62,0.4,4.81,10.7,-1.49
